Screening results: PubChem, several laboratories
The list is not random: actives were taken first. Their share in the collection is about 2.4%.
HSP90 refold inh: blocks HSP90-mediated luciferase refolding in reticulocyte lysate | Rabbit reticulocyte lysate, luciferase refolding luminescence, 3 h | 290,000 tested, 0.91% active | AID 1789 | inhibition, % at 5.6 µM;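 active means inhibition above the screen-wide mean plus 3 SD, computed separately per campaign, cut at about 16% in these data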;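 further: inhibitors lower the luminescence because luciferase stays unfolded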
PPC-1+TRAIL kill: compounds killing PPC-1 cancer cells with TRAIL present (potentiator screen, no TRAIL-free arm); PPC-1 cells + TRAIL, ATPLite viability luminescence; cell killing (% activity), % at 4 µM or 5 µM; 220,000 tested, 0.41% active; AID 1443;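 active means cell killing above 50% in the first pass at 4 µM, then a duplicate retest at 5 µM averaging 50% or more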
TRAIL sens C8: caspase-8 TRAIL sensitization; NB7+C8 cells + TRAIL, ATPlite viability luminescence; inhibition (viability loss, TRAIL sensitization), % at 10 µM; 360,000 tested, 1% active; AID 624354;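 active means compounds causing at least 50% loss of cell viability in the single-dose screen, relative to plate controls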
HSF1 inh: HSF1 inhibition; 300,000 tested, 0.77% active; activity change, negative = inhibition, % at 7.5 µM (by protocol); NIH3T3-HGL HSE-luciferase, MG132-induced, luminescence 8 h; stronger effect = lower value;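 active means more than half of replicate wells show activity change below -50%, luminescence cut by over half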;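 further: luciferase reports HSF-1 transcriptional activity via heat shock element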
STAT1 blocker: STAT1 signaling inhibition. inhibition, % at 5.5 µM. NIH 3T3 STAT1-luciferase reporter, IFN-gamma, luminescence. 200,000 tested, 0.35% active;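 active means inhibition above a set limit, the mean inhibition across all tested compounds plus 3 SD, cut at about 34% in these data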
STAT3 inh: inhibitors of IL-6 induced STAT3 signaling | U3A cells, IL-6 STAT3-luciferase reporter, luminescence; host cell line lacks STAT1 | inhibition, % at 5.5 µM | 190,000 tested, 0.89% active | AID 862;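 active means inhibition above the mean inhibition across all screened compounds plus 3 SD, cut at about 44% in these data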
Numbers stand for hits; i = inactive; ? = inconclusive; nt = no result shown.

SMILES	HSP90 refold inh	PPC-1+TRAIL kill	TRAIL sens C8	HSF1 inh	STAT1 blocker	STAT3 inh
Cc1ccc(C)c(N2CCN(C3C(=O)Nc4ccccc4-n4nnnc43)CC2)c1 (centres undefined)	nt	nt	i	nt	nt	nt
Cc1cc(C(=O)NNC(=O)c2cccs2)nn1C(C)(C)C	i	nt	i	i	nt	nt
CC(=O)c1cnc2c(-c3ccccc3)cnn2c1C	i	i	i	i	i	i
CC(C)[C@H](N)C(=O)NC[C@H]1CC[C@H](C(=O)N[C@@H](Cc2ccccc2)C(=O)O)CC1	i	nt	i	-63	nt	nt
CNC(=O)C1CCC(=O)N1Cc1c[nH]c2ccccc12 (centres undefined)	nt	nt	i	nt	nt	nt
Cc1sc(NC(=O)c2ccco2)c(C(c2cccnc2)N2CCN(CCO)CC2)c1C (centres undefined)	i	i	i	i	i	i
CN(C)c1ccc(C=c2c3cc([N+](=O)[O-])ccc3n3c2cc(-c2ccccc2)[n+]3C)cc1	nt	nt	75.8	nt	nt	nt
CC(/C=C/c1ccc2c(c1)OCO2)=N/NC(=O)c1ccncc1	i	i	i	-70.5	nt	nt
NC(=O)c1cccc(Nc2nc(C(N)COCc3ccccc3)cs2)n1 (centres undefined)	nt	nt	i	nt	nt	nt
COC(=O)[C@@]12C[C@@H](CC(=O)NCc3ccccc3)C(=O)N(Cc3ccc4c(c3)OCO4)C1=CCC(C)(C)C2	nt	nt	i	nt	nt	nt
O=C1NC[C@H](CCCCN2CCN(CCc3ccc(O)cc3)C(=O)C2=O)N(CCC2CCCCC2)C1=O	nt	nt	i	nt	nt	nt
Cc1ccc(NC(=O)c2ccc(OCC3CCCO3)cc2)c(C)c1 (centres undefined)	i	i	i	i	i	i
Cc1cccc(C(=O)NCC(=O)N2CC(=O)Nc3ccccc32)c1	i	i	i	-51	i	i
Cc1ccccc1NC(=O)c1ccc(N/N=C/c2ccccc2O)c([N+](=O)[O-])c1	i	i	i	i	i	i
C#CCN(C[C@@H]1[C@@H](OC(=O)NCC2CCCCC2)[C@@H](OC(=O)NCC2CCCCC2)Cn2c(=O)ccc(=O)n21)S(=O)(=O)c1ccc(C)cc1	nt	nt	92.8	nt	nt	nt
COc1ccc(C#Cc2ccc3c(=O)c4ccccc4n(C)c3c2)cc1	i	nt	nt	i	nt	nt
COCc1c(C(=O)N2CCc3ccccc32)oc2ccccc12	i	nt	i	i	nt	nt
CCCS(=O)(=O)N1CCCC(C(=O)N2CCC(Cc3ccccc3)CC2)C1 (centres undefined)	i	i	i	-81.2	i	i
COc1ccc(OC)c(NC(=O)c2cc(-c3cc(Cl)ccc3O)n[nH]2)c1	i	i	51	i	i	i
COc1cc(N(C)C)ccc1C=c1c2ccccc2n2c1cc(-c1ccccc1)[n+]2C	nt	nt	54.0	nt	nt	nt
O=C(Nc1nccs1)c1cc(S(=O)(=O)N2CCOCC2)ccc1Cl	nt	60.2	i	i	nt	nt
O=C(Nc1ccc(S(=O)(=O)N2CCOCC2)cc1)c1cc([N+](=O)[O-])ccc1Cl	i	nt	i	i	nt	nt
COCCn1c(C)cc(/C=C2/NC(=O)N(c3cccc(Cl)c3)C2=O)c1C	i	i	i	?	i	i
CC(=O)c1sc(NC(=O)c2cc(=O)c3ccccc3o2)nc1C	i	i	54.2	i	i	i
Cc1ccc(Nc2cc(C)c3c(O)cccc3n2)cc1C	i	i	i	-56.0	nt	nt
SMILES	HSP90 refold inh	PPC-1+TRAIL kill	TRAIL sens C8	HSF1 inh	STAT1 blocker	STAT3 inh
Cc1nnc(NC(=O)CSc2ccc(-c3ccc(Cl)cc3)nn2)s1	i	i	i	i	i	i
COc1cc(/C=N/NC(N)=O)cc(Br)c1OCc1ccccc1C	i	i	i	i	i	i
Cc1ccccc1CO/N=C/c1[nH]ncc1Br	i	i	i	-85	nt	nt
COc1ccc(-c2nc3c(C)cc(Br)cn3c2Cc2cccc(Cl)c2)cc1OC	nt	nt	i	nt	nt	nt
CCOC(=O)C1CCN(C(=O)CCc2c(C)nc3cc(-c4ccccc4)nn3c2C)CC1	i	i	i	i	i	i
O=C(NCc1cc(C(F)(F)F)ccc1Cl)c1cccc2c1C(=O)c1ccc(N3CCC(N4CCCCC4)CC3)cc1S2(=O)=O	nt	nt	95.5	nt	nt	nt
Nc1nc(N)c2c(ccc3nccc32)[nH]1	i	i	80	i	nt	nt
O=C1CCCN1CCC1CCN(C(=O)Nc2ccccc2)CC1	i	i	i	-68	i	i
CN(NC1OC(=O)c2ccccc21)c1ccc(C(F)(F)F)cc1[N+](=O)[O-] (centres undefined)	i	i	i	-59	nt	nt
c1ccc(Oc2ccccc2-c2cc(NCCc3cccnc3)n3nccc3n2)cc1	nt	nt	i	nt	nt	nt
Cc1ccc(S(=O)(=O)N2CC(CO)=CCC2c2ccccc2)cc1 (centres undefined)	nt	nt	i	nt	nt	nt
c1ccc(CN=C2NN=C(c3ccccc3)CS2)cc1	i	i	i	i	i	i
